# PubChem BioAssay (NCI)
# Where “and” joins values, the source holds several entries; their conditions need not be identical. Equal entries are not always repeated. This is part of a sample that, as a whole, favours compounds with a hit. Of some 83,000 tested, about 20% had one in any assay.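 The endpoint reported here, percent growth, reads 100 for growth as untreated, 0 for no net growth and -100 for all cells dead.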 Calls of active or inactive are those of the source. How the source made its calls: active means growth percent below 10; inactive means the rest.
# Legend:
# Experiment in all cases: NCI-60 one-dose screen, 48 h (100 = growth as untreated, 0 = no growth, -100 = all killed)
# Details in all cases: 10 µM unless noted
# NCI-H23 lung = tested on: NCI-H23 lung
# NCI-H226 lung = tested on: NCI-H226 lung
# NCI-H322M lung = tested on: NCI-H322M lung
# HOP-62 NSCLC = tested on: HOP-62 NSCLC
# NCI-H460 lung = tested on: NCI-H460 lung
# HOP-92 NSCLC = tested on: HOP-92 NSCLC
# NCI-H522 lung = tested on: NCI-H522 lung
# A549/ATCC NSCLC = tested on: A549/ATCC NSCLC
# 786-0 renal = tested on: 786-0 renal
# COLO 205 colon = tested on: COLO 205 colon
# DU-145 prostate = tested on: DU-145 prostate
# K-562 leukemia = tested on: K-562 leukemia
# MALME-3M melanoma = tested on: MALME-3M melanoma
# MDA-MB-231 breast = tested on: MDA-MB-231 breast
# RXF 393 renal = tested on: RXF 393 renal
# SF-268 CNS = tested on: SF-268 CNS
# SF-295 CNS = tested on: SF-295 CNS
# SF-539 CNS = tested on: SF-539 CNS
# UACC-257 melanoma = tested on: UACC-257 melanoma
# M14 melanoma = tested on: M14 melanoma
Structure (SMILES),growth (NCI-H23 lung),growth (NCI-H226 lung),growth (NCI-H322M lung),growth (HOP-62 NSCLC),growth (NCI-H460 lung),growth (HOP-92 NSCLC),growth (NCI-H522 lung),growth (A549/ATCC NSCLC),growth (786-0 renal),growth (COLO 205 colon),growth (DU-145 prostate),growth (K-562 leukemia),growth (MALME-3M melanoma),growth (MDA-MB-231 breast),growth (RXF 393 renal),growth (SF-268 CNS),growth (SF-295 CNS),growth (SF-539 CNS),growth (UACC-257 melanoma),growth (M14 melanoma)
Clc1ccc(/C=C/c2ccc3ccccc3n2)cc1,37.6% (inactive) and 89.5% (inactive) and 71.2% (inactive),84.1% (inactive) and 81.1% (inactive) and 92.6% (inactive),38.8% (inactive) and 90.3% (inactive) and 86.1% (inactive),45.2% (inactive) and 95.4% (inactive) and 93.5% (inactive),8.45% (active) and 86% (inactive) and 81.1% (inactive),42.9% (inactive) and 67% (inactive) and 85.3% (inactive),-38.8% (active) and 79.1% (inactive) and 76.8% (inactive),25.9% (inactive) and 92.3% (inactive) and 96.6% (inactive),55.3% (inactive) and 97.8% (inactive) and 100% (inactive),-6.62% (active) and 112% (inactive) and 100% (inactive),1.65% (active) and 108% (inactive) and 103% (inactive),17.7% (inactive) and 91.2% (inactive) and 87.3% (inactive),62.3% (inactive) and 89.8% (inactive) and 77.1% (inactive),31% (inactive) and 80.1% (inactive) and 84% (inactive),8.75% (active) and 117% (inactive),43.4% (inactive) and 97.7% (inactive) and 96.9% (inactive),17.9% (inactive) and 74% (inactive) and 84.7% (inactive),1.74% (active) and 102% (inactive),44.2% (inactive) and 134% (inactive) and 104% (inactive),81% (inactive) and 75.3% (inactive)
CCc1ccc(OC(=O)CCl)cc1,96.7% (inactive),97% (inactive),102% (inactive),110% (inactive),106% (inactive),101% (inactive),102% (inactive),105% (inactive),104% (inactive),111% (inactive),102% (inactive),102% (inactive),96.9% (inactive),99.4% (inactive),113% (inactive),95.3% (inactive),97.8% (inactive),99% (inactive),103% (inactive),96.3% (inactive)
COC(=O)c1nc(=S)[nH]c(C(=O)OC)c1C(=O)c1ccccc1,101% (inactive),90.2% (inactive),106% (inactive),113% (inactive),114% (inactive),92% (inactive),103% (inactive),112% (inactive),120% (inactive),119% (inactive),116% (inactive),111% (inactive),97.1% (inactive),93.5% (inactive),99.2% (inactive),108% (inactive),103% (inactive),87.8% (inactive),123% (inactive),113% (inactive)
CCCCCc1cc[n+](CC(=O)c2ccccc2)cc1,96.6% (inactive) and 92.6% (inactive),96.8% (inactive) and 89% (inactive),92.4% (inactive) and 96% (inactive),90.5% (inactive) and 108% (inactive),76.7% (inactive) and 95.4% (inactive),67.7% (inactive),95% (inactive) and 99.3% (inactive),84.1% (inactive) and 101% (inactive),97% (inactive) and 96.3% (inactive),87.3% (inactive) and 101% (inactive),105% (inactive) and 110% (inactive),113% (inactive) and 104% (inactive),100% (inactive) and 108% (inactive),104% (inactive) and 106% (inactive),98.6% (inactive) and 110% (inactive),103% (inactive) and 107% (inactive),94.1% (inactive),96.3% (inactive) and 102% (inactive),99% (inactive) and 106% (inactive),100% (inactive)
COc1cc(Cl)ccc1C,90.3% (inactive),98.3% (inactive),85.6% (inactive),99.5% (inactive),34% (inactive),99.3% (inactive),57% (inactive),84.5% (inactive),100% (inactive),94.1% (inactive),5.38% (active),83.3% (inactive),93.7% (inactive),85.9% (inactive),91.2% (inactive),83.9% (inactive),79.2% (inactive),104% (inactive),85% (inactive),95.8% (inactive)
CC(NC(=O)CCl)c1ccccc1 (stereo not given),99.9% (inactive),96.3% (inactive),106% (inactive),107% (inactive),99.7% (inactive),89% (inactive),98% (inactive),104% (inactive),104% (inactive),104% (inactive),103% (inactive),109% (inactive),99.4% (inactive),111% (inactive),98.7% (inactive),98.3% (inactive),102% (inactive),104% (inactive),100% (inactive),93.8% (inactive)
CSc1nc(N)c(N)c(N)n1,97.9% (inactive),91.9% (inactive),106% (inactive),92.6% (inactive),104% (inactive),86.6% (inactive),70.1% (inactive),95.1% (inactive),109% (inactive),117% (inactive),106% (inactive),101% (inactive),96.6% (inactive),97.6% (inactive),115% (inactive),107% (inactive),108% (inactive),103% (inactive),96.9% (inactive),102% (inactive)
O=[N+]([O-])c1ccc(NC2CCCCC2)nc1,93.2% (inactive) and 96.9% (inactive),113% (inactive) and 92.4% (inactive),117% (inactive) and 105% (inactive),94.8% (inactive) and 101% (inactive),108% (inactive) and 105% (inactive),114% (inactive) and 81.8% (inactive),95.1% (inactive) and 92.1% (inactive),101% (inactive) and 98.5% (inactive),103% (inactive),108% (inactive) and 102% (inactive),96.7% (inactive) and 119% (inactive),108% (inactive) and 104% (inactive),118% (inactive),95.4% (inactive) and 114% (inactive),126% (inactive) and 103% (inactive),110% (inactive) and 112% (inactive),103% (inactive) and 102% (inactive),99.6% (inactive) and 110% (inactive),107% (inactive) and 106% (inactive),105% (inactive) and 109% (inactive)
CCOc1ccc(/C=C\C(=O)O)cc1,109% (inactive),114% (inactive),107% (inactive),135% (inactive),109% (inactive),86.9% (inactive),115% (inactive),104% (inactive),104% (inactive),129% (inactive),111% (inactive),103% (inactive),105% (inactive),108% (inactive),138% (inactive),115% (inactive),103% (inactive),110% (inactive),109% (inactive),110% (inactive)
OCCCc1ccccc1,107% (inactive),99% (inactive),76.2% (inactive),101% (inactive),112% (inactive),94.7% (inactive),110% (inactive),99.8% (inactive),110% (inactive),94.1% (inactive),118% (inactive),121% (inactive),75.8% (inactive),97.8% (inactive),105% (inactive),108% (inactive),107% (inactive),112% (inactive),102% (inactive),100% (inactive)
CC(CN(C)C)CN1c2ccccc2Sc2ccccc21 (stereo not given),88.9% (inactive) and 86% (inactive) and 86.6% (inactive),132% (inactive) and 112% (inactive),73.1% (inactive) and 83.9% (inactive) and 65.2% (inactive),92.2% (inactive) and 78.2% (inactive) and 80.8% (inactive),95% (inactive) and 94.3% (inactive) and 93.5% (inactive),21.4% (inactive),81.1% (inactive) and 116% (inactive) and 87.2% (inactive),91.8% (inactive) and 103% (inactive) and 91.5% (inactive),59.5% (inactive) and 45% (inactive) and 69.1% (inactive),48.4% (inactive) and 84.5% (inactive) and 85% (inactive),97.3% (inactive) and 111% (inactive) and 90% (inactive),67.2% (inactive) and 72.1% (inactive) and 49.8% (inactive),81.7% (inactive) and 101% (inactive) and 95.8% (inactive),62% (inactive) and 90% (inactive),53.3% (inactive) and 86.1% (inactive) and 70.7% (inactive),90.8% (inactive) and 91.7% (inactive) and 78.1% (inactive),88% (inactive) and 35.8% (inactive) and 92% (inactive),91.7% (inactive) and 81.9% (inactive),65.1% (inactive) and 110% (inactive) and 92.1% (inactive),47.9% (inactive) and 81.3% (inactive) and 75.8% (inactive)
O=C(O)C#Cc1ccc(Cl)cc1,109% (inactive),93.2% (inactive),111% (inactive),89.3% (inactive),105% (inactive),97.8% (inactive),87.2% (inactive),87.2% (inactive),99.4% (inactive),99.9% (inactive),109% (inactive),88.5% (inactive),104% (inactive),100% (inactive),108% (inactive),104% (inactive),99.7% (inactive),102% (inactive),87.3% (inactive),98.2% (inactive)
